Data on five compounds can be found in PubChem BioAssay.

The nature of assay [1]: binders of probe aFSTL3 on microarray, primary screen, stem cell growth factor project, biochemical, small-molecule microarray, fluorescence 635/667 (AID 1064).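 Further: measures binding of the biotinylated anti-FSTL3 antibody to printed compounds.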 Particulars: higher = more signal.
Assay [2] can be described thus: binders from COS7 lysate, DM2A8 probe, primary screen, torsin A project, cell lysate, small-molecule microarray, fluorescence 635/667 (AID 1065). Particulars: higher = more signal, COS7 lysate expressing mutant human TOR1A.
Assay [3] can be described thus: binders of probe aFGF2 on microarray, primary screen, stem cell growth factor project, biochemical, small-molecule microarray, fluorescence 635/667 (AID 1067).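 Further: measures binding of biotinylated aFGF2 protein to printed compounds on slides; z-score merges feature fluorescence and signal-to-noise across triplicate slides.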 Particulars: higher = more signal.
Assay [4] can be described thus: binders of probe aFGF10 on microarray, primary screen, stem cell growth factor project, biochemical, small-molecule microarray, fluorescence 635/667 (AID 1071).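 Further: score merges 667 nm spot intensity and signal to noise from triplicate slides.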 The settings on record: higher = more signal.
The target in assay [5] is Neurogenic locus notch homolog protein 2 (Homo sapiens) (UniProt Q04721). The experiment in a line: Notch2 binders on small-molecule microarrays, primary screen, biochemical, small-molecule microarray, 635 nm fluorescence, stem cell growth factors (AID 1073). Particulars: Notch2 binding, higher = more signal.
Assay [6] addresses Pro-neuregulin-1, membrane-bound isoform (Homo sapiens) (UniProt Q02297). As to the kind of experiment: NRG1 binders on small-molecule microarrays, primary screen, psychiatric disease protein project, biochemical, small-molecule microarray, fluorescence 635/667 (AID 1075).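 Further: score combines 667 nm spot fluorescence with signal to noise.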 The settings on record: NRG1 binding, 635 nm fluorescence, higher = more signal.
Assay [7] relates to Neuregulin-1 EGF-like domain. As to the kind of experiment: binders of neuregulin-1 EGF-like domain, primary screen, biochemical, small-molecule microarray, 635 nm fluorescence (AID 1081).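 Further: binding of the protein to compounds printed on small-molecule microarray slides.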 Particulars: small-molecule microarray binding, higher = more signal.
Assay [8] is described as follows: FRG1 promoter luciferase signal modulators, primary screen, FRG1 inhibition for FSHD, cell-based, C2C12 myotubes, firefly/Renilla luciferase, luminescence (AID 1084). Particulars: higher = more signal, called active from +8 up or from −8 down.
Assay [9] is described as follows: binders of probe aFST on microarray, primary screen, stem cell growth factor project, biochemical, small-molecule microarray, fluorescence 635/667 (AID 1086).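 Further: score merges 667 nm fluorescence with signal-to-noise of each printed compound spot.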 Particulars: higher = more signal.
A short description of assay [10]: binders of probe aHhip on microarray, primary screen, stem cell growth factor project, biochemical, small-molecule microarray, fluorescence 635/667 (AID 1087).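 Further: score merges spot fluorescence at 667nm with spot signal to noise ratio.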 Particulars: higher = more signal.
For assay [11], the system named is PRMT1 (protein arginine N-methyltransferase 1). As to the kind of experiment: PRMT1 binders on small-molecule microarrays, primary screen, biochemical, small-molecule microarray, 635 nm fluorescence (AID 1088).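 Further: binding of Prmt1 protein to compounds spotted on small-molecule microarray slides.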 Particulars: small-molecule microarray binding, higher = more signal.
Assay [12] in a line: yeast growth modulation, basal conditions, primary screen, YJM789 clinical isolate, OD600, 24 h (AID 1089).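 Further: growth of clinical yeast isolate S. cerevisiae YJM 789 seeded 1000 cells per well; test concentration not given here.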 The settings on record: S. cerevisiae YJM789 growth, higher = more signal, called active from +8 up or from −8 down.
A short description of assay [13]: fission yeast growth modulation, primary screen, strain 972, OD600, 24 h, no modulator (AID 1090).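 Further: basal condition with compound alone and no growth modifier present; test concentration not given here.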 Particulars: S. pombe 972 growth, higher = more signal, called active from +8 up or from −8 down.
The nature of assay [14]: S. cerevisiae growth modulation with rapamycin, primary screen, strain BY4716, OD600, 96 h (AID 1091). Further: test concentration not given here. The settings on record: higher = more signal, called active from +8 up or from −8 down.
The target of assay [15] is Torsin-1A-interacting protein 2 (Homo sapiens) (UniProt Q8NFQ8). The experiment in a line: LULL1 binders on small-molecule microarray, primary screen, cell lysate, human LULL1 lysate, 635/667 nm fluorescence (AID 1092).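 Further: probe is lysate of COS7 cells overexpressing human LULL1; score merges per-feature 667 nm fluorescence with signal-to-noise.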 Particulars: hLULL1 lysate binding, 635 nm fluorescence, higher = more signal.
A short description of assay [16]: E. coli growth modulation, two-sided OD650, primary screen, E. coli filamentation project, strain DRC41, 24 h (AID 1093).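 Further: MC1000 strain lacking acrAB efflux and sulA so SOS filamentation is blocked; test concentration not given here.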 Particulars: OD650, 24 h, higher = more signal, called active from +8 up or from −8 down.
Assay [17] can be described thus: small-molecule microarray binders of probe aLefty2, primary screen, biochemical, biotinylated probe, 635/667 nm fluorescence (AID 1094).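 Further: score merges spot fluorescence near 667 nm with spot signal-to-noise ratio.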 Particulars: higher = more signal.
For assay [18], the system named is Noggin (protein binding on small-molecule microarray). The experiment in a line: Noggin binders on small-molecule microarray, primary screen, biochemical, 635/667 nm fluorescence (AID 1095).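 Further: score merges 667 nm feature fluorescence with signal to noise over triplicate slides.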 The settings on record: 635 nm fluorescence, higher = more signal.
The target in assay [19] is Neurogenic locus notch homolog protein 3 (Homo sapiens) (UniProt Q9UM47). The experiment in a line: NOTCH3 binders on small-molecule microarray, primary screen, biochemical, 635/667 nm fluorescence (AID 1096). Particulars: NOTCH3 binding, 635 nm fluorescence, higher = more signal.
A short description of assay [20]: small-molecule microarray binders of probe aEGFR, primary screen, biochemical, biotinylated probe, 635/667 nm fluorescence (AID 1097).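 Further: probe is a biotinylated anti-EGFR antibody binding compounds printed on slides; score combines fluorescence near 667 nm and signal to noise of each spot.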 The settings on record: higher = more signal.

Active and inactive are the calls of the source.

Sequence of Neurogenic locus notch homolog protein 3 (Homo sapiens) (Q9UM47 whole entry, looked up): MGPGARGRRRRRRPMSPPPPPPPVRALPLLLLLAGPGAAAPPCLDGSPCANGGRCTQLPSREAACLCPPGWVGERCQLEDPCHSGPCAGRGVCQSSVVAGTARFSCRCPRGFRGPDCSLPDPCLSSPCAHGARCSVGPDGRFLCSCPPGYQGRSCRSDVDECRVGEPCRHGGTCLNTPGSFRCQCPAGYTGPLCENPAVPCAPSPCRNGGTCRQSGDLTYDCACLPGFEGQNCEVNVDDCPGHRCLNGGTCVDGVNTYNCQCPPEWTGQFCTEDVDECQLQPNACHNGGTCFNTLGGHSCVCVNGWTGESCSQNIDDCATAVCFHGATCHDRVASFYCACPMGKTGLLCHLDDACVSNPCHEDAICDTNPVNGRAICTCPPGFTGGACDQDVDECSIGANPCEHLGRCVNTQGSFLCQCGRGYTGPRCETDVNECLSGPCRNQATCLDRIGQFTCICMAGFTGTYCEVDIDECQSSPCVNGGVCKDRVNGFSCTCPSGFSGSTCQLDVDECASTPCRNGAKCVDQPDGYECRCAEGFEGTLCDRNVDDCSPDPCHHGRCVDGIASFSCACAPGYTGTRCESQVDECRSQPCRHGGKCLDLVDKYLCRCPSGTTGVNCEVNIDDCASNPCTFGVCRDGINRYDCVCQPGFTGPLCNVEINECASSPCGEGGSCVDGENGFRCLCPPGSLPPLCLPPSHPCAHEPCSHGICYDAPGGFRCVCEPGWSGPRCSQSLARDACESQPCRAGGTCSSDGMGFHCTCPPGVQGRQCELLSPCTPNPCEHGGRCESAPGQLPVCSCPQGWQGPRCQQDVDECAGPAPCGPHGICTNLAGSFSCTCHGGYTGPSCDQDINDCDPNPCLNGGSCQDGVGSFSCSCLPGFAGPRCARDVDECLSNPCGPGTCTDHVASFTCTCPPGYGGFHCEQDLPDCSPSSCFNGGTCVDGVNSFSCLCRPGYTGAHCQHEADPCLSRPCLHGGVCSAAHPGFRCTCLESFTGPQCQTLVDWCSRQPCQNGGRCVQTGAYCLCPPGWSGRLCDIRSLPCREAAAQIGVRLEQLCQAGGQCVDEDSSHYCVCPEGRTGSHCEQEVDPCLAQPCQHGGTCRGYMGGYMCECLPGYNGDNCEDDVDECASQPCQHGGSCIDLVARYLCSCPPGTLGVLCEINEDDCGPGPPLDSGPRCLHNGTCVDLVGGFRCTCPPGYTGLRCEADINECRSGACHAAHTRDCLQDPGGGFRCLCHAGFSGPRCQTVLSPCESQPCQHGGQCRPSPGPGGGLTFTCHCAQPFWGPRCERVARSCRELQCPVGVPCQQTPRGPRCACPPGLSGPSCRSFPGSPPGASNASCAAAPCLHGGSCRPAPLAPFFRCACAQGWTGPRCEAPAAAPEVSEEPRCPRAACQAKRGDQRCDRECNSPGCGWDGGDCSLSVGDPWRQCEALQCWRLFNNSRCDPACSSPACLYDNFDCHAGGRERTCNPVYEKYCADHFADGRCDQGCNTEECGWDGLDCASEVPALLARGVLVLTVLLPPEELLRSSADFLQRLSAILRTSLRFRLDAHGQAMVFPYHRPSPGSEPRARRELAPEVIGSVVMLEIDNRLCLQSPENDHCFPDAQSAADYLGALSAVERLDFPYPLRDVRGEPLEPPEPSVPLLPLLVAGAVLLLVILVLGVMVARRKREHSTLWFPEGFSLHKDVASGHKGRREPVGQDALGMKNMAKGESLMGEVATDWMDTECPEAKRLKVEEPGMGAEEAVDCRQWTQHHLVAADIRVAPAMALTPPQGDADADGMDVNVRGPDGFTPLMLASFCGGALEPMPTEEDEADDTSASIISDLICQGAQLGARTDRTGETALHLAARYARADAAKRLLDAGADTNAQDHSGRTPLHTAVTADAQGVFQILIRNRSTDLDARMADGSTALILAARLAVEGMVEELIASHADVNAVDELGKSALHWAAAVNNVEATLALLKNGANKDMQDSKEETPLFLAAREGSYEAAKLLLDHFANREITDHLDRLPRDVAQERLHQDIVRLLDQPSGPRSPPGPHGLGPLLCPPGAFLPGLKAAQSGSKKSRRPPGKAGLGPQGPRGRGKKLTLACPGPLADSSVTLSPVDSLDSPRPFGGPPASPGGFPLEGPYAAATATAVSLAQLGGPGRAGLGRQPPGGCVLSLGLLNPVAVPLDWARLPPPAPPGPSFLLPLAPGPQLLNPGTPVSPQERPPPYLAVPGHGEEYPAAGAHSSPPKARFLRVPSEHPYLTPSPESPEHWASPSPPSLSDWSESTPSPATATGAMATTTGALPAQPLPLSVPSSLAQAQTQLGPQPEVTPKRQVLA
Sequence of Neurogenic locus notch homolog protein 2 (Homo sapiens) (Q04721 whole entry, looked up, canonical isoform): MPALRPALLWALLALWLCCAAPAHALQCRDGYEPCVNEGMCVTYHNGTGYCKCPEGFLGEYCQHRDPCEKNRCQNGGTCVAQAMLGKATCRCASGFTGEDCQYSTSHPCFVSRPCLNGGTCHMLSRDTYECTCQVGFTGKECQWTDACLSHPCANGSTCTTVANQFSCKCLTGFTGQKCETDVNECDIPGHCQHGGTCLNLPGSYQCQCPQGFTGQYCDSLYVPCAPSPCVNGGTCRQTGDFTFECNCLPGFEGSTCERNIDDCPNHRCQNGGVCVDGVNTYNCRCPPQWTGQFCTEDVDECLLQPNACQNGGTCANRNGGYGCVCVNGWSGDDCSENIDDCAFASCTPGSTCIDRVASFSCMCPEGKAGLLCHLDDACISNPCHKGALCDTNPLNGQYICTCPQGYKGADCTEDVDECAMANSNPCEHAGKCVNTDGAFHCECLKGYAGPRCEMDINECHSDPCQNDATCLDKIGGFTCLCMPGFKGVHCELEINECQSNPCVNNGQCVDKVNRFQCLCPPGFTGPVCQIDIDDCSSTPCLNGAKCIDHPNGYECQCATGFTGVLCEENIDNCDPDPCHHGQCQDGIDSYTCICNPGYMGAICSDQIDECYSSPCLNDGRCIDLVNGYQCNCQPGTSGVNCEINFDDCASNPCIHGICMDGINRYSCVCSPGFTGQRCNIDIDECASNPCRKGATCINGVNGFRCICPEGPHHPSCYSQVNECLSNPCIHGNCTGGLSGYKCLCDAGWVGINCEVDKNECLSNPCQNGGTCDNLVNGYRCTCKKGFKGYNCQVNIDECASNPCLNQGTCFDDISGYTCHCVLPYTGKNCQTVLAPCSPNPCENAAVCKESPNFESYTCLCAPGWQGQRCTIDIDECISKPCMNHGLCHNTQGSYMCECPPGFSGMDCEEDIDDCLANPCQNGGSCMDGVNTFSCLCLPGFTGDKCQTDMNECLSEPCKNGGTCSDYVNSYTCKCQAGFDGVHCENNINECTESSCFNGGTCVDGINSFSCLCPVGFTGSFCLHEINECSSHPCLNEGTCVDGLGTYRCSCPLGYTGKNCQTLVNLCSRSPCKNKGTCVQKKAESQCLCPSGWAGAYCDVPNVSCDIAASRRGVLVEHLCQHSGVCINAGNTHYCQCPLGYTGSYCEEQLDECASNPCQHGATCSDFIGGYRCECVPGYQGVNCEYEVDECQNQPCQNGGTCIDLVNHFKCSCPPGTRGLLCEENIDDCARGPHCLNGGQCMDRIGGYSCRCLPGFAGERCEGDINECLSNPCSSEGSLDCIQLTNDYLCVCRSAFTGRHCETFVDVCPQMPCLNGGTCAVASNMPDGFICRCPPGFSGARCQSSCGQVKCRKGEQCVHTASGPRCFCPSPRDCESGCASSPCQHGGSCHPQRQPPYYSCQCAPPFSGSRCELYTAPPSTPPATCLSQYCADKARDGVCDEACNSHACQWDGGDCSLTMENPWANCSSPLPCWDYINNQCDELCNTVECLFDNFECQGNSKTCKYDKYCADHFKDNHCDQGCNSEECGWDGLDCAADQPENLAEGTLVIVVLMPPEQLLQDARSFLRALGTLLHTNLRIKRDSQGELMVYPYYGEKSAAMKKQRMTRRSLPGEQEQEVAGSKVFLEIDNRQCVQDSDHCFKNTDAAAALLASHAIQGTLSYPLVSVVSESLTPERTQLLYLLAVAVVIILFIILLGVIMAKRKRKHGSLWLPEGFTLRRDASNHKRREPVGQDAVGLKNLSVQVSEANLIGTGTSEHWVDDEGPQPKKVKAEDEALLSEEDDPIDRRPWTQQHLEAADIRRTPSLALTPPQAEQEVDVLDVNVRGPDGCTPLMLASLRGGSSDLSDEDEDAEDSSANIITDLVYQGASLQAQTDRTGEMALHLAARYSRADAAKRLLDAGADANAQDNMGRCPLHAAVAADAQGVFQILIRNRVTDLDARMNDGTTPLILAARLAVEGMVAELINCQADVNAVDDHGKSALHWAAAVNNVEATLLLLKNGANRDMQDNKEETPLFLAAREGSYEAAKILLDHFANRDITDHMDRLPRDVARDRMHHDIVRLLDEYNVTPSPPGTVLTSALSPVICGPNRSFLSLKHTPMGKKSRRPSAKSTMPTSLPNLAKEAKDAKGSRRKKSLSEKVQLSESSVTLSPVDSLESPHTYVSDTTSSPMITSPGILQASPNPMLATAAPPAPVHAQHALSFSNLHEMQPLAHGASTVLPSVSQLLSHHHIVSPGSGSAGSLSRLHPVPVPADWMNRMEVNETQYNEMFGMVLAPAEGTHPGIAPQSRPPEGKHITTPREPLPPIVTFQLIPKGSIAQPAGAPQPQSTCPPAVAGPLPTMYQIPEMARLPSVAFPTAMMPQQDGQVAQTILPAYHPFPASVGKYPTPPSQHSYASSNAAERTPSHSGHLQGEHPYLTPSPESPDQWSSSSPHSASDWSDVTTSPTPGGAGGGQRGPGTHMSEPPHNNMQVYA

Consider `Cc1ccc(N2C(=O)c3ccccc3[C@](C)(C(=O)NC3CC3)[C@@H]2c2ccc(CO)cc2)nc1`, for which the composite z-score is 0.879 in [1]; -0.241 in assay [2]; -0.0948 in assay [3]; -0.325 in [4]; -0.344 in [5]; -0.474 in assay [6]. Besides, the composite z-score in assay [7] is -0.0515; in assay [9] it was 0.406; in assay [10], -0.0047; in assay [11] it was -0.349; in assay [15] it was 0.244; in assay [17], 0.149. The composite z-score in assay [18] is 0.381; in assay [19], -0.591; in [20] it was -0.0564. The z-score in assay [8] was 0.843 (inactive); in assay [12] it was 0.0474 (inactive); in assay [13] it was -0.981 (inactive); in assay [14], -0.69 (inactive); in [16], 0.949 (inactive).
In the case of `COC(=O)C(CC#Cc1ccc2c(c1)[C@]1(C(=O)N2)[C@H](C(=O)O)[C@H]2C(=O)O[C@H](c3ccccc3)[C@H](c3ccccc3)N2[C@@H]1c1ccc(OCCO)cc1)C(=O)OC`, the composite z-score in assay [1] is -0.0148; in assay [2] it was 1.74; in [3], -0.0144; in assay [4] it was 0.767; in assay [5], 1.17; in assay [6], 2.11. Besides, the composite z-score in assay [7] was 1.31; in assay [9] it was 0.6; in assay [10], -0.0994; in [11], 1.55; in assay [15], 3.03; in assay [17], -0.0816. Moreover, the composite z-score in assay [18] was 0.245; in assay [19], 0.983; in assay [20], -0.0728. The z-score was -1.19 (inactive) in assay [8]; 0.299 (inactive) in [12]; -1.91 (inactive) in assay [13]; -1.38 (inactive) in assay [14]; 3.49 (inactive) in [16].
As for `CCCNC(=O)[C@@]1(Sc2ccc(C)cc2)CC(=O)N(Cc2cc(C(F)(F)F)cc(C(F)(F)F)c2)[C@@H]1c1ccc(CO)cc1I`, the composite z-score in assay [1] is 0.71; in assay [2], 0.273; in assay [3] it was -0.0775; in [4], -0.84; in [5], -0.472; in [6] it was 1.16. In addition, the composite z-score in [7] is 0.242; in assay [9] it was 0.267; in [10] it was -0.0237; in assay [11], 0.491; in assay [15], 1.03; in assay [17], 0.024. Also, the composite z-score was -1.35 in [18], -0.168 in assay [19] and -0.118 in assay [20]. For the same compound, the z-score is -1.25 (inactive) in assay [8]; -5.07 (inactive) in [12]; -5.46 (inactive) in assay [13]; -0.894 (inactive) in assay [14]; 3.43 (inactive) in assay [16].
For `CC(C)(C)OC(=O)CC[C@]1(C(=O)NCc2ccccc2)N=C(c2ccc(OCCCO)cc2)O[C@H]1c1ccccc1N=[N+]=[N-]`, the composite z-score in [1] stood at 1.4; in assay [2], 1.11; in assay [3], 0.231; in [4], 0.907; in assay [5] it was 1.65; in assay [6] it was 1.91. The composite z-score in assay [7] is 1.26; in [9] it was 1.62; in [10] it was -0.248; in assay [11] it was 1.55; in [15] it was 3.41; in assay [17], 0.782. Moreover, the composite z-score is 1.69 in [18], 1.02 in assay [19] and 0.593 in [20]. Moreover, the z-score in assay [8] is 1.14 (inactive); in assay [12], -0.182 (inactive); in [13], -0.654 (inactive); in assay [14], 2.97 (inactive); in assay [16], 0.876 (inactive).
For the compound `COc1ccc(CCNC(=O)[C@@]2(Sc3ccc(C)cc3)CC(=O)N(Cc3ccccc3)[C@@H]2c2ccc(CO)cc2I)cc1`, the composite z-score is -1.07 in assay [1]; 0.461 in assay [2]; -0.187 in assay [3]; -0.111 in assay [4]; -0.0768 in assay [5]; 0.0114 in assay [6]. In addition, the composite z-score in assay [7] is 0.388; in [9], -0.32; in assay [10], -0.616; in [11], 0.471; in [15] it was 1.87; in [17] it was -0.337. Also, the composite z-score in assay [18] is -0.814; in [19] it was -0.915; in assay [20] it was -0.119. Further, the z-score in [8] is -1.58 (inactive); in assay [12], 0.44 (inactive); in assay [13], -1.66 (inactive); in assay [14] it was 2.72 (inactive); in assay [16], 0.485 (inactive).
